In all, about 18,000 sequences were measured (“log2 normalized intensity”: median about 0.39, highest 2% from about 6.6 on). What follows is part of a selection rich in the highest values, with near analogues and random picks from the rest.

In this assay the target is T1, HNF4alpha2 (COS-7 nuclear extract) (Homo sapiens, UniProt P41235 1-474).
T1 sequence: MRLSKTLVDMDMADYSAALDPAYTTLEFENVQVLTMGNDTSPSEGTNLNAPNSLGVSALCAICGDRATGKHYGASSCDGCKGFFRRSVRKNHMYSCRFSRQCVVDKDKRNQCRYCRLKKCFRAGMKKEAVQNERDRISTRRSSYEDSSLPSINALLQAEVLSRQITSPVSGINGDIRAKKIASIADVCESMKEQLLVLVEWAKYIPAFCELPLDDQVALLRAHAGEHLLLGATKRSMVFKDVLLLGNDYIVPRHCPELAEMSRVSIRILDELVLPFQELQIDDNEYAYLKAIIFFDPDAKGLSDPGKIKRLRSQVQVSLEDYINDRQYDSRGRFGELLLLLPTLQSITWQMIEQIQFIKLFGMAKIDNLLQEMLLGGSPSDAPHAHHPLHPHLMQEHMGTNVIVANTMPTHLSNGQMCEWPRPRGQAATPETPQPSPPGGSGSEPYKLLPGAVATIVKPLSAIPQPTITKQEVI
The assay is described as follows: protein-binding microarray; COS-7 nuclear extract on double-stranded Agilent 4x180k PBM; binding buffer, salt, pH and temperature not given in the material; high values mean tight binding. The following applies: chain copies: 2; label: 3' end of strand 1 on the slide; dsDNA, one strand shown. The procedure, abridged:
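Nuclear extracts of COS-7 cells transiently transfected with a human HNF4α isoform were applied to a custom Agilent SurePrint G3 4x180k array bearing ~44,000 double-stranded ~60-nt test sequences, each in quadruplicate. The bound protein was imaged on an Agilent G2565CA scanner at 2-µm resolution. Binding signal is the normalized, background-corrected gProcessedSignal from Agilent software.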
For “GTAACCTTTGCCCCCCAAGTTGAAGCCATCGCCTAGGGAGATTAGAGTATCGGTCGA”, the binding signal was determined as 5.16 log2 normalized intensity.

“GCCTTATTATCTGCTTTTATGACCTTTGACGCCTAGGGAGATTAGAGTATCGGTCGA”: the binding signal is 7.34 log2 normalized intensity.

For the sequence “TTCTGCCCCTTGCTCCTGCTTGCTGGCTTTGCCTAGGGAGATTAGAGTATCGGTCGA”, the binding signal is 1.2 log2 normalized intensity.

As to “AGATCTCAGTTGGTCCAAGGTACATGTCTCGCCTAGGGAGATTAGAGTATCGGTCGA”, the binding signal turned out to be 2.34 log2 normalized intensity.

Regarding “CTTTGGAACCTGCCCTCTGTCCCATGGTGTGCCTAGGGAGATTAGAGTATCGGTCGA”, the binding signal turned out to be 2.48 log2 normalized intensity.

As to “ACAAGCAACCCTCCTCCCTTTGGCCATGAAGCCTAGGGAGATTAGAGTATCGGTCGA”, the binding signal amounted to 1.54 log2 normalized intensity.

With “AAGGTCAGGATCTCAGCCGCGCGGCTTCAGGCCTAGGGAGATTAGAGTATCGGTCGA”, the binding signal turned out to be -0.906 log2 normalized intensity.

“TCACACACACACACACACACACCCCACACAGCCTAGGGAGATTAGAGTATCGGTCGA”: the binding signal is 1.75 log2 normalized intensity.

“CACTGGGCTGATGACCTTTGACTGAGATGGGCCTAGGGAGATTAGAGTATCGGTCGA”: the binding signal is 5.32 log2 normalized intensity.

As to “TCATGTTCAATATACAGTTGGTATTTAGTAGCCTAGGGAGATTAGAGTATCGGTCGA”, the binding signal is 1.83 log2 normalized intensity.

As to “TCCCTTTAGTGGAGTATAGGAACATGAACTGCCTAGGGAGATTAGAGTATCGGTCGA”, the binding signal was 1.96 log2 normalized intensity.

Take “AGGCCTGGAACCTGTCTGACAGGATGAATTGCCTAGGGAGATTAGAGTATCGGTCGA”: the binding signal was -0.627 log2 normalized intensity.

“TGCATCAGTGCTGACCTACCTGACCTGGCAGCCTAGGGAGATTAGAGTATCGGTCGA”: the binding signal stood at 1.28 log2 normalized intensity.

Turning to “AGTTATATCTTACCTCCTTCTCCCCCATGCGCCTAGGGAGATTAGAGTATCGGTCGA”, the binding signal is 4.87 log2 normalized intensity.

For the sequence “GTCCACACATTCCTAGACCTTTGACCTTTAGCCTAGGGAGATTAGAGTATCGGTCGA”, the binding signal worked out at 8.13 log2 normalized intensity.

With “TGGGAGACATTCCTTCAGCGTGAACTTTGAGCCTAGGGAGATTAGAGTATCGGTCGA”, the binding signal amounted to 6.72 log2 normalized intensity.

In the case of “ATCTACCCTTGACAATTCCTATTCATTCCCGCCTAGGGAGATTAGAGTATCGGTCGA”, the binding signal stood at -0.0843 log2 normalized intensity.

For the sequence “AGTGAACTCAAAGAAAAGTTATGTTGGGCAGCCTAGGGAGATTAGAGTATCGGTCGA”, the binding signal is 1.17 log2 normalized intensity.

Turning to “TGGACTTTGCACTAAAAGCCATGAGAAGGTGCCTAGGGAGATTAGAGTATCGGTCGA”, the binding signal is 4.84 log2 normalized intensity.

Consider “GAGTTGGGGACAAAGTTCAAGGTCCAGCCTGCCTAGGGAGATTAGAGTATCGGTCGA”, for which the binding signal turned out to be 5.28 log2 normalized intensity.

In the case of “TGCCCTTTGCCCTCACTGGTAGAAGGCAGCGCCTAGGGAGATTAGAGTATCGGTCGA”, the binding signal was determined as 4.58 log2 normalized intensity.

Take “GTGCTATCTCAGCTCACTGTAACCTTTGCCGCCTAGGGAGATTAGAGTATCGGTCGA”: the binding signal came to 3.93 log2 normalized intensity.

Take “ACACCGTATCATCAAACCTGTTATTTGCGCGCCTAGGGAGATTAGAGTATCGGTCGA”: the binding signal worked out at 1.25 log2 normalized intensity.

Take “ACGACCTTTGGACTTGAATTATCCTTATGGGCCTAGGGAGATTAGAGTATCGGTCGA”: the binding signal was 6.27 log2 normalized intensity.

“GTCTGATCTTCCTGAGGAGAGCAAAGATCAGCCTAGGGAGATTAGAGTATCGGTCGA”: the binding signal stood at 2.54 log2 normalized intensity.

Consider “CCATTCTTGAGGACAGGCCAAATCCAGTAAGCCTAGGGAGATTAGAGTATCGGTCGA”, for which the binding signal turned out to be -0.994 log2 normalized intensity.

Consider “AAAGAGATTGGACTTTGGCCTGTGAATCCAGCCTAGGGAGATTAGAGTATCGGTCGA”, for which the binding signal was found to be 8.37 log2 normalized intensity.

Take “ACAGGAGATCAGATGGGGTGAACTTTGGACGCCTAGGGAGATTAGAGTATCGGTCGA”: the binding signal was 8.41 log2 normalized intensity.

For the sequence “AAGCCCTTCTTCTGGAGCCTCAGTAAGTTTGCCTAGGGAGATTAGAGTATCGGTCGA”, the binding signal is 0.629 log2 normalized intensity.

Regarding “TTGTTTACTCATGTGGTCCTAAGACTAACCGCCTAGGGAGATTAGAGTATCGGTCGA”, the binding signal is -0.3 log2 normalized intensity.

As to “GCTAAGAGACAGCTCCACAGCTGGACTTTGGCCTAGGGAGATTAGAGTATCGGTCGA”, the binding signal turned out to be 5.15 log2 normalized intensity.

As to “AGGGTGACCCCTGTGGTACAGGCAGTGACTGCCTAGGGAGATTAGAGTATCGGTCGA”, the binding signal stood at 1.48 log2 normalized intensity.

Take “TGGACATTGGCCCTTTGACCTTTAATCAAGGCCTAGGGAGATTAGAGTATCGGTCGA”: the binding signal is 6.47 log2 normalized intensity.

In the case of “AGCAATACATTGAACTTTGAACACCTCTTCGCCTAGGGAGATTAGAGTATCGGTCGA”, the binding signal was 5.41 log2 normalized intensity.

In the case of “ATTCCCTTTCTCCTCCCCTCCCCTCCCCCCGCCTAGGGAGATTAGAGTATCGGTCGA”, the binding signal turned out to be 6.91 log2 normalized intensity.

Turning to “TCTGTGTGTATGTGTGTGTACACATTGATAGCCTAGGGAGATTAGAGTATCGGTCGA”, the binding signal came to 2.42 log2 normalized intensity.

Regarding “CTCTAACCACTTTGAAATAGTGACCTCTGCGCCTAGGGAGATTAGAGTATCGGTCGA”, the binding signal is 4.36 log2 normalized intensity.

For “GCAATGTGGACTTTGTCCTGTGGGCTGTAAGCCTAGGGAGATTAGAGTATCGGTCGA”, the binding signal amounted to 7.35 log2 normalized intensity.

Turning to “TCCTCCAAAACCCAGTTCATAGGTCAATTCGCCTAGGGAGATTAGAGTATCGGTCGA”, the binding signal was 4.02 log2 normalized intensity.

As for “GAGTGTCCTGCCCCCTGGAGGAGTGAGGGAGCCTAGGGAGATTAGAGTATCGGTCGA”, the binding signal turned out to be 1.34 log2 normalized intensity.

With “CTTTGTATAAGCCGTGCAAAGTTCATCCCTGCCTAGGGAGATTAGAGTATCGGTCGA”, the binding signal stood at 3.24 log2 normalized intensity.

As for “CACACACACACAGCATTCCATTCATTTTAGGCCTAGGGAGATTAGAGTATCGGTCGA”, the binding signal amounted to -0.727 log2 normalized intensity.

Regarding “CATTAAGCTTAGCGTTATCAAACCAAATATGCCTAGGGAGATTAGAGTATCGGTCGA”, the binding signal stood at -0.0208 log2 normalized intensity.

Regarding “CTCTCGGGCCAGCTGTACAAATAAAGGATGGCCTAGGGAGATTAGAGTATCGGTCGA”, the binding signal was found to be -0.146 log2 normalized intensity.

“CTCCTGTTTGTATTCCTTGTCCTTGACCCTGCCTAGGGAGATTAGAGTATCGGTCGA”: the binding signal was found to be 4.35 log2 normalized intensity.

The record behind these values is article PMC10726135, “HNF4α isoforms regulate the circadian balance between carbohydrate and lipid metabolism in the liver”.
